PLK1 PBD block: PLK1 (human) polo-box domain binding inhibition | Plk1 PBD binding of FITC phosphopeptide, fluorescence polarization | 360,000 tested, 2.8% active | Potency, µM, for inactives: max response, negative = inhibition, most hits filed as inhibitors | P53350; note: potency is the fitted concentration of half-maximal effect; series mostly up to about 57 µM; % is set by controls: 0 for no effect and ±100 for the full control effect; nearly all actives have a fitted effect of over 65% in size
KAT2A inh: GCN5L2 (KAT2A) acetyltransferase inhibition; Q92830; GCN5L2 HAT assay, ThioGlo1 CoA-SH fluorescence; Potency, µM (top dose mostly 58.9 µM), without a hit: at the highest dose activity change, negative = inhibition, actives largely listed as inhibitors; 390,000 tested, 0.21% active; note: potency is the fitted concentration of half-maximal effect; % is set by controls: 0 for no effect and ±100 for the full control effect
Target sequence (Q92830 whole entry, looked up): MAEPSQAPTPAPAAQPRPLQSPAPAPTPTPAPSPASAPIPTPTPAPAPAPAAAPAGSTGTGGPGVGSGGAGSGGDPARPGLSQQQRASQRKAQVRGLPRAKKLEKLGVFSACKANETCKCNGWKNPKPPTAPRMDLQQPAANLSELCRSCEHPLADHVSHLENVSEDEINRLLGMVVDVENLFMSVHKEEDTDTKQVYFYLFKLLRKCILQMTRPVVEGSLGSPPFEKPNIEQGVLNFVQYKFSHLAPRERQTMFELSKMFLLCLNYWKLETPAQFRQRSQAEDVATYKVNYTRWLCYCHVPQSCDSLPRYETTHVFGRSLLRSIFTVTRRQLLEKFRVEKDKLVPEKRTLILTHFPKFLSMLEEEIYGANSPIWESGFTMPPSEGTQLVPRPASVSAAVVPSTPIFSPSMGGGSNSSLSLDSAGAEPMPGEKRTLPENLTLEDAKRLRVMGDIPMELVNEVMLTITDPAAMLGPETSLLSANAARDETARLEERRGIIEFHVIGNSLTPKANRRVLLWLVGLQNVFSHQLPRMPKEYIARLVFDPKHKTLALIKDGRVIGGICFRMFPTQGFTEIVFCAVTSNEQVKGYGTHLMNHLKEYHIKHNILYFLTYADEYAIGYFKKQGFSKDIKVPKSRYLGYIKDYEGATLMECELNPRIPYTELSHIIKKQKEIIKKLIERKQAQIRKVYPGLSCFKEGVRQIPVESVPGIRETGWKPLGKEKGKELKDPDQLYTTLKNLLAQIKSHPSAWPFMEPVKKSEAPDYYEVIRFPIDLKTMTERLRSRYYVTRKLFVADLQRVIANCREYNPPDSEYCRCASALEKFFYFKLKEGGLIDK
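ThioGlo1-coupled HAT assay: 20nM GCN5L2, 70uM acetyl-CoA, 75uM H3(1-25) peptide, pH 7.5. Fluorescence read at 340/540nm at start and after 20 min at room temperature.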
Rango complex inh: Rango-importin beta binding inhibition | Q14974 | Rango CFP/YFP FRET sensor + importin beta, 45 min | Potency, µM (top dose mostly 92.2 µM), for the others: at the top dose inhibition of complex formation | 340,000 tested, 0.031% active | AID 540263; calls by dose curve;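 note: potency is the fitted concentration of half-maximal effect; 0% = DMSO wells and 100% = buffer wells lacking importin beta; nearly all actives have a fitted effect of over 15% in size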
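FRET biosensor (snurportin 1 IBB flanked by EYFP and cerulean), 50 nM, with compound 5 min, then 0.125 microM importin beta in PBS, 1 mM DTT, 0.02% Tween-20, 0.1% BSA. CFP/YFP ratio read after 45 min at room temperature; pre-read flags interference.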
Rango release inh: prevents RanGTP from dissociating the Rango-importin beta complex; O95149+P62826; Biochemical FRET Rango-importin beta, RanGTP-induced dissociation; Potency, µM (series often up to 46.1 µM), for inactives: at the highest dose activity change, negative = inhibition; 340,000 tested, 0.071% active; calls by dose curve; note: potency is the fitted concentration of half-maximal effect; % of control where 0% means no effect; nearly all actives have a fitted effect of over 45% in size
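FRET read at 45 min, room temperature: inhibitors block the CFP/YFP signal rise when RanGTP (0.6 uM Ran, 2 mM GTP, 0.2 uM RCC1) frees Rango (0.1 uM) from importin beta (0.25 uM). Pre-read after 5 min compound exposure flags interference.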
PI5P4K alpha inh: blocks human PI5P4K alpha kinase activity; P48426; PI5P4Kalpha enzyme, ADP-Glo luminescence, 60 min; stronger effect = lower value; max response, %; 330,000 tested, 1.2% active; active = max response of -50% or lower; inconclusive = between -30% and -50%; inactive = -30% or higher; note: value at the top dose of about 77 µM; % is set by controls: 0 for no effect and ±100 for the full control effect
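Controls without substrate or without enzyme flank wells where PI5P4Kalpha converts substrate using 5 microM ATP (final). Incubation lasts 60 minutes at room temperature; ADP formed is read by ADP-Glo luminescence.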
VDR inhibitor: blocks the human vitamin D receptor. P11473. VDR-SRC2-3 peptide fluorescence polarization, 2 h. Potency, µM, for the others: max response, negative = inhibition, most hits filed as inhibitors. 400,000 tested, 0.93% active. AID 504847; note: potency is the fitted concentration of half-maximal effect; % is set by controls: 0 for no effect and ±100 for the full control effect
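Measured by FP: displacement of SRC2-3 coactivator peptide from VDR by library compounds, following a two-hour ambient incubation.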
Starred values were filed as active, the others as inactive; ? = inconclusive; . = not tested or not shown. This is a sample that favours compounds with a hit; in the whole collection about 3.6% have one here. Unless noted, calls come from the whole dose curve; as a rule, active = well fitted curve in the direction sought with a large enough effect; inconclusive = small, poorly fitted or top-dose-only effect, or another doubt; inactive = no such curve, though single readings can be large; an effect the other way counts as inactive or inconclusive.

SMILES	PLK1 PBD block	KAT2A inh	Rango complex inh	Rango release inh	PI5P4K alpha inh	VDR inhibitor
CCSC1=C(C#N)C(c2ccc(C)o2)CC(=O)N1 (stereo unspecified)	-4.8%	-1.2%	?	3.4%	0.4	-25.9%
Cc1ccc(C(=O)Nc2nc(-c3ccccn3)cs2)o1	-22.5%	-6.3%	?	-0.5%	-23.8	1.2%
Cc1ccn2c(=O)nc(SCC(=O)NC3CCCC3)nc2c1	-13.3%	-4.5%	?	3.5%	-11.2	-15.6%
O=C1NC(=S)S/C1=C\c1cc2ccccc2nc1N1CCCCC1	10.6µM*	-4.1%	12.8%	-0.4%	-21.2	-6.3%
Cc1ccc(C2C(C#N)=C(N)SC(N)=C2C#N)c(C)c1	31.5%	-12.5%	?	?	-62.9*	-29.9%
CC(=O)N1CCOc2ccc(S(=O)(=O)Nc3cccc(C)n3)cc21	42.3µM*	-1.9%	-0.5%	0.7%	4.5	-18.7%
COc1ccc(-c2ccc3c(c2)c(-c2cccs2)c(-c2cc(OC)cc(OC)c2)n3C)cc1	-9.4%	20µM*	0.0%	8.3%	9.1	-8.4%
CCN1C(=O)CS/C1=N\S(=O)(=O)c1ccc(Cl)cc1	-6.0%	-6.0%	3.3%	4.4%	-10.3	-5.5%
Cc1cc(C)cc(N=Cc2c(O)c3ccccc3oc2=O)c1	-7.6%	-2.3%	?	4.1%	2.2	0.3%
CCN(CC)c1ccc(NS(=O)(=O)c2ccc3c(c2)CCCN3C(C)=O)c(C)c1	.	13.6%	.	.	.	-1.8%
CCOC(=O)c1cnc(SC2CC(=O)N(c3ccc(C)cc3)C2=O)nc1N (stereo unspecified)	-2.0%	.	-1.4%	2.4%	0.1	-3.9%
CCOC(=O)c1c(NC(=O)c2ccc(C)cc2)sc2c1CC(C)(C)OC2	23.8µM*	-8.9%	0.6%	22.0%	2.5	-20.9%
Cc1ccc(NC(=O)CC2Nc3cc(C)c(C)cc3NC2=O)c(C)c1 (stereo unspecified)	.	-2.3%	.	.	.	-8.0%
CCCN(C(=O)COC(=O)c1nc2nccc(C)n2n1)C1CCS(=O)(=O)C1 (stereo unspecified)	23.8µM*	.	3.2%	17.0%	0.3	?
CN1CCN(Cc2nc3ccccc3c(=O)n2Cc2nc(-c3ccc([N+](=O)[O-])cc3)cs2)CC1	29.9µM*	-0.4%	-0.6%	1.4%	-1.8	-12.7%
CCCOC(=O)c1c(NC(=O)C(C)Sc2nc(-c3ccccc3)cc(C(F)(F)F)n2)sc(C(=O)N(C)C)c1C (stereo unspecified)	.	-13.6%	.	.	.	?
CCC(CC)c1nnc(NC(=O)CS(=O)(=O)c2ccccc2)s1	9.47µM*	-0.2%	4.8%	-3.3%	-9.2	?
CCN(CC)c1ccc(CNc2nc3ccccc3n2C(C)C)cc1	18.9µM*	-1.7%	-4.1%	19.3%	3.9	-22.1%
Cc1ccc(S(=O)(=O)/N=C2/NC(=O)/C(=C/c3cccnc3)S2)cc1	-16.8%	-24.2%	0.4%	4.8%	?	?
O=C(/C(=C\c1ccccc1)c1nc2ccccc2[nH]1)c1ccc(Cl)cc1	-2.3%	-3.0%	-0.9%	2.1%	1.7	?
CCOC(=O)c1c(NC(=O)c2cccs2)sc(C(=O)N(C)C)c1C	23.8µM*	-2.9%	1.0%	0.0%	-5.1	?
NS(=O)(=O)c1ccc(NC(=S)NCc2ccco2)cc1	26.7µM*	-1.6%	-3.3%	-9.0%	-20.9	?
CCCC1([C@H](O)C/C=C/[C@H]2[C@H](O)CC(=O)[C@@H]2CCCCCCC(=O)OC)CCC1	.	-9.8%	.	.	.	-22.9%
CCc1nn2c(=O)cc(COC(=O)Cc3ccccc3)nc2s1	.	4.1%	.	.	.	7.1%
C=C(C)CSc1nc2sc3c(c2c(=O)n1-c1ccccc1)CCC(C)C3 (stereo unspecified)	.	2.2%	.	.	.	-20.7%
Cc1ccc(CC2CC(=O)N(Cc3ccco3)C2=O)cc1 (stereo unspecified)	-23.5%	-18.2%	-1.3%	-1.9%	?	?
Cc1cccc(OCCSc2nc(N)cc(N)n2)c1	3.77µM*	-5.5%	-0.9%	19.1%	-17.7	?
CCC(C)NCc1ccc(C(=O)OC)o1 (stereo unspecified)	23.8µM*	46.1%	-0.7%	8.2%	-14.9	?

Source: PubChem
